SMILES strings stand for the structures. Hit rate of the full screen: of about 360,000 compounds, about 6,000 (1.7%) were called active. Entries that show only a call come without a potency. Roughly 8% stayed inconclusive and do not appear here. The call rests on the fitted dose curve; in most records, active means well fitted cell-killing curve with a large enough effect; inconclusive means small, poorly fitted or top-dose-only effect, or effect the other way; inactive means flat fitted curve, though single readings scatter. Many of the other results were omitted from the sample, so actives are more common in it than they were.
Potency means the concentration at half of the fitted maximal effect.

The assay can be described thus: qHTS for induction of synthetic lethality in tumor cells producing 2HG: qHTS for the HT-1080-NT fibrosarcoma cell line.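 Further: NT is the 2HG producing partner of a matched IDH1 knockdown line; nearly all actives have a fitted effect of over 55% in size.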 Particulars: HT-1080-NT fibrosarcoma viability, CellTiter-Glo ATP luminescence, 48 h; series mostly up to 46.1 µM. The gist of the method:
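750 cells/well, RPMI + 5% FBS; 2 h settle, compound pin-transfer, 48 h at 37 degrees C. CellTiter-Glo 10 min RT, luminescence. Normalized to DMSO and media-only wells.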
As to `COc1cc(C(C)=O)ccc1OC(C)C(=O)Nc1ccc(S(=O)(=O)N2CCCC2)cc1` (stereo not drawn), the Potency result is “inactive”.
Still for that read-out and setting: the result for `CCC(C)Sc1nc2c(c(=O)[nH]c(=O)n2C)n1CC(O)COc1cccc2ccccc12` (stereo not drawn) reads “inactive”; that for `CN1OC[C@@H]2CN[C@H](c3ccc(-c4ccccc4)cc3)C[C@@H]21`, “inactive”; that for `COC(=O)Nc1nc2ccc(Sc3ccccc3)cc2[nH]1`, 1.16 µM (active).
In the case of `C/C(=N\NC(=O)c1ccoc1C)c1ccccc1O`, the Potency is 3.26 µM (active).
Consider `CCC(C)CN1C(=O)CSCC1(C)C(=O)NCc1ccccc1` (stereo not drawn), for which the Potency result was “inactive”.
On the same count and under the same terms, the result for `Cc1cccc(CN2CCC(CNC(=O)Nc3ccc(F)c(Cl)c3)CC2)c1` reads 16.4 µM (active); that for `CC1(C(=O)Nc2ccccc2Br)CCN1C(=O)CC1CC1` (stereo not drawn), “inactive”.
The same measure, in the same setting: then `Cc1ccc(S(=O)(=O)N[C@H]2CCC[C@@H]2O)cc1`, with “inactive”.
Still for that read-out and setting: then `Cc1c2cnn(CC(=O)NCCCN3CC(C)CC(C)C3)c(=O)c2c(C)n1Cc1ccc(Cl)cc1` (stereo not drawn), with 23.1 µM (active); and `CCCNC(=O)C1(C)CCCN(C(=O)c2cccc(OC(C)=O)c2C)C1` (stereo not drawn), with “inactive”.
On to `C=CCn1c2c(c3ccccc31)CCC2`, for which the Potency result is “inactive”.
Still for that read-out and setting: then `COCCNc1ncnc2c1ncn2[C@H]1CN(CCN2CCOCC2)C[C@@H](CO)O1`, with “inactive”; and `Cc1ccccc1NC(=O)NCC1CCN(Cc2cccc(Cl)c2)CC1`, with “inactive”.
As to `O=C(Nc1ccccc1F)c1ccc(S(=O)(=O)N2CCCCCC2)cc1`, the activity, negative = less viability was -4.83% [at 9.24 µM] (inactive).
As to `Cc1cccc(C)c1NC(=O)C(Cl)C(=O)c1ccccc1` (stereo not drawn), the Potency was 16.4 µM (active).
Consider `CC(C)(C(=O)NO)c1ccccc1`, for which the Potency result was “inactive”.
The same measure, in the same setting: then `CC(NC(=O)c1ccccc1F)c1cccc2ccccc12` (stereo not drawn), with “inactive”; and `Cc1cc(Nc2ccc(C)c(C)c2)n2ncnc2n1`, with “inactive”.
The same measure, in the same setting: then `CCn1cc(CN2CCC(n3nccc3NC(=O)CCCc3ccccc3)CC2)c(C)n1`, with “inactive”.
The same measure, in the same setting: the result for `C[C@@H]1CN([C@@H](C)CO)C(=O)c2cc(Br)cnc2O[C@H]1CN(C)Cc1ccc(-c2ccccc2)cc1` reads “inactive”; that for `O=C(NN=Cc1ccc2c(c1)CCC2)c1ccccc1O`, “inactive”.
Regarding `O=c1c([N+](=O)[O-])cccn1Cc1ccc(F)cc1Cl`, the Potency was 14.6 µM (active).
The same measure, in the same setting: the result for `COc1ccc(NC(=S)NCc2cccs2)c(OC)c1` reads “inactive”.
Same read-out and setting: then `Nc1nc2c(ncn2[C@@H]2O[C@H](CNCc3ccc(OCCCN4CCOCC4)cc3)[C@@H](O)[C@H]2O)c(=O)[nH]1`, with “inactive”; and `CN(C)S(=O)(=O)Oc1ccccc1C(=O)Nc1ccccc1Cl`, with “inactive”.
Same read-out and setting: then `COc1ccccc1NC(=O)COc1ccc(C(=O)OCC(=O)N(C(C)C)C(C)C)cc1OC`, with “inactive”.
As for `O=C(Nc1ccc(Cl)cc1)Nc1nnc(/C=C/c2ccccc2)s1`, the Potency entry was “inactive”.
The same measure, in the same setting: then `COc1ccccc1NC(=O)COC(=O)COc1ccccc1F`, with “inactive”; and `O=C(c1cc(-c2ccc(O)cc2)on1)N1CCCc2ccccc21`, with “inactive”; and `Cc1cccc(C)c1-n1nnnc1C(CCc1ccccc1)N1CCN(C/C=C/c2ccccc2)CC1` (stereo not drawn), with “inactive”.
The same measure, in the same setting: then `O=C(O)C1=C(C(=O)O)C2CCC1C2`, with “inactive”; and `Cc1ccccc1-c1nc(NC(C)C)nc2cc(-c3ccccc3)sc12`, with “inactive”.
With `Nc1ncnc2c1ncn2[C@@H]1O[C@H](CNC(=O)[C@H](N)Cc2cccnc2)[C@@H](O)[C@H]1O`, the Potency result is “inactive”.
Same read-out and setting: then `CC1(C)OC(=O)C2=C(C[C@@H](C3CC3)O[C@H]2c2ccc(Cl)cc2)O1`, with “inactive”; and `Cc1ccc(Nc2nc(-c3ccc(O)cc3O)cs2)nc1`, with 1.64 µM (active).
The same measure, in the same setting: the result for `C[C@H](O)[C@@H]1C(=O)N2CCc3c([nH]c4ccccc34)[C@@H]2C[C@@H]1N(C)C(=O)Nc1ccc(F)cc1` reads “inactive”; that for `OC(c1ccccc1)c1nc(/C=C/c2ccc(C(F)(F)F)cc2)cs1` (stereo not drawn), “inactive”; that for `COc1ccccc1CNc1nc(Nc2ccccc2Cl)c2sccc2n1`, “inactive”.
Consider `CCCC(=O)Nc1nc2ccc(NC(=O)c3c(F)c(F)c(OC)c(F)c3F)cc2s1`, for which the Potency was 1.03 µM (active).
Same read-out and setting: then `COc1cc(CNc2ncnc3c2ncn3[C@H]2CN(Cc3cccs3)C[C@@H](CO)O2)cc(OC)c1OC`, with “inactive”; and `Cc1cccc(C=CC(=O)c2ccc(Cl)cc2)c1`, with “inactive”; and `COCCn1c(SCC(=O)Nc2ccc(F)cc2F)nc2c(c1=O)SCC2`, with “inactive”.
Still for that read-out and setting: then `Cc1ccc(S(=O)(=O)/N=C2\C=C(NS(=O)(=O)c3ccc(C)cc3)C(=O)c3ccccc32)cc1`, with “inactive”; and `CC(C)C1Cc2[nH][nH]c(=O)c2C(c2ccc(Cl)cc2)O1` (stereo not drawn), with “inactive”; and `CCOC(=O)c1c(C)[nH]c2c1-c1ccccc1C(=O)C2=O`, with 2.91 µM (active).
Still for that read-out and setting: the result for `CCOCc1nnc(NC(=O)CSc2ccc(C)cc2)s1` reads “inactive”; that for `NC(Cc1ccc(F)cc1)c1csc(Nc2nncc3ccccc23)n1` (stereo not drawn), 23.1 µM (active); that for `CC1(C)OC(=O)C2=C(C[C@@H](C3CCCCC3)O[C@@H]2c2ccc(Cl)cc2)O1`, “inactive”.
Take `O=C(Nc1cnn(Cc2ccc(Cl)cc2)c1)C1CCCC1`: the Potency entry was “inactive”.
Same read-out and setting: the result for `Cc1ccc(C(=O)Nc2c(-c3ccccc3)[nH][nH]c2=O)cc1` reads “inactive”; that for `CCC(=O)NCc1cc(-c2nn(C)c(=O)c3ccccc23)ccc1OC`, “inactive”; that for `O=S1(=O)CC(N2CCSCC2)CN1Cc1cn(Cc2cccc(Cl)c2)nn1` (stereo not drawn), “inactive”.
On the same count and under the same terms, then `O=C(NC1CCCCCC1)c1cccnc1Sc1ccc(Cl)cc1`, with “inactive”.
Turning to `O=C(Nc1ccc(Cl)cn1)c1ccccc1-c1ccccc1`, the Potency entry is “inactive”.
The same measure, in the same setting: the result for `CCOC(=O)C(C)n1cnc2c(nnn2-c2cccc(OC)c2)c1=O` (stereo not drawn) reads “inactive”.
Still for that read-out and setting: then `Cn1c(=O)c2cc(NC(=O)NCCc3cccs3)ccc2n1Cc1cccc(C(F)(F)F)c1`, with “inactive”; and `Cc1ccccc1OCCOc1ccc([N+](=O)[O-])cc1/C=N/n1cnnc1`, with 2.31 µM (active); and `O=C(NC1CCCC1)C1c2ccccc2OCC(=O)N1Cc1ccccc1` (stereo not drawn), with “inactive”.
Same read-out and setting: then `COc1ccccc1-n1nnnc1SCC(=O)NC(=O)Cc1ccccc1`, with “inactive”; and `CC(=O)C[C@@H]1OC[C@H](CO)N1S(=O)(=O)c1ccc(C)cc1`, with “inactive”; and `CN(C)CCCn1c(=O)n(Cc2ccccc2)c(=O)c2c3c(sc21)CCCCC3`, with 16.4 µM (active).
Take `CC(=O)Nc1cccc(-c2cc(NC=O)c3ncc(-c4ccc(F)c(Cl)c4)n3c2)c1`: the Potency is 18.4 µM (active).

The record behind these values is PubChem BioAssay AID686970 (National Center for Advancing Translational Sciences (NCATS), 2013).
